# Bioassay records: PubChem BioAssay, The Scripps Research Institute Molecular Screening Center
# MITF primary: human MITF inhibition, primary screen. AlphaScreen MITF homodimerization, bead proximity signal. O75030. 650,000 compounds, 0.91% hits. inhibition, % at 2.6 µM; in the data active means inhibition above about 50%;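 further: 0% = vehicle wells with protein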
# TEAD-YAP inh: TEAD-YAP interaction inhibition. HEK-TIYL cells, TEAD-Gal4/YAP UAS-luciferase luminescence. inhibition, % at 9.12 µM. 640,000 compounds, 1.4% hits. AID 1259422; in the data active means inhibition above about 32%;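 further: 0% = median of test compound wells and 100% = reference inhibitor wells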
# GPR151 ag: activators of human GPR151. Q8TDV0. PathHunter beta-arrestin GPR151 cells, luminescence. activation, % at 11.2 µM. 650,000 compounds, 1% hits; in the data active means activation above about 4.9%;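 further: 0% = median of compound wells and 100% = cells with positive control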
# FBW7 activator: activators of human E3 ligase FBW7. Q969H0. AlphaScreen FBW7–phospho-cyclin E peptide binding, activator screen. normalized activity (activation), % at 26.1 µM. 650,000 compounds, 0.13% hits. AID 1259310; in the data active means normalized activity above about 1.9%;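 further: purified mutant Fbw7 with reduced substrate affinity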
# GPR151 conf act: confirmation of human GPR151 activators; AID 1508609; shares compounds with GPR151 ag; activation, % at 11.2 µM; 6,700 tested, under 10 active; GPR151 PathHunter beta-arrestin cells, luminescence, 90 min; % of EA-reagent control over plate median;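 active means mean percent activation across replicates above the confirmation screen cutoff of 4.91%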
# GPR119 counter: counter-screen for GPR151 activators: effect on human GPR119; shares compounds with GPR151 ag; GPR119 PathHunter beta-arrestin cells, luminescence, 90 min; 0 = compound-well median, 100 = enzyme-acceptor control; activation, % at 11.2 µM; 6,700 compounds, 0.3% hits;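 active means mean percent activation in the counterscreen above 29.09%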;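 further: counterscreen on off-target GPR119 to flag nonselective hits from the GPR151 activator screen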
# Target sequence (Q8TDV5 whole entry, looked up): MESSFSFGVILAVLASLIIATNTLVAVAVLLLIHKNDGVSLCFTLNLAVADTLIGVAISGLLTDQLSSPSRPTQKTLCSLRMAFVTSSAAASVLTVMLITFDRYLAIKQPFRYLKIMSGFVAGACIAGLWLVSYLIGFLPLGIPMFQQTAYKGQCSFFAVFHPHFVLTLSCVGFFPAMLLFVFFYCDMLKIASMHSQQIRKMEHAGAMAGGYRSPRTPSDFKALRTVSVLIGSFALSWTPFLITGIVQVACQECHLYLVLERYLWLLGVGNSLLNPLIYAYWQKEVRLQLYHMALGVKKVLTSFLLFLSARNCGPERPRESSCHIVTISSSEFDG
# An asterisk follows results filed as active; · = not tested or not shown. Rows were chosen to be rich in hits. Some 3.5% of all compounds tested hit in one or more screens of this group.
SMILES,MITF primary,TEAD-YAP inh,GPR151 ag,FBW7 activator,GPR151 conf act,GPR119 counter
O=[N+]([O-])c1ccccc1CN1CCN(c2ncccn2)CC1,25,3,1,0,·,·
Cc1nn(C)c(C)c1-c1nc2c(NCc3cccnc3)ncnc2n1C(C)C,12,-4,7.1*,1,-1,-13
CCCNc1nc(Nc2ccccn2)nc2c1ncn2-c1ccccc1,6,22,-1,0,·,·
CCN1CCN(C2CCN(Cc3cccc([N+](=O)[O-])c3)CC2)CC1,23,8,2,0,·,·
CC(C)c1ccc(/C=C2\CC/C(=C\C=N\N(C)C)C2=O)cc1,-13,-6,-1,0,·,·
CC(=O)Nc1sc(N/N=C/c2cccc(Cl)c2)nc1-c1cccs1,9,9,7.5*,0,0,4
O=C1CCCN1CCCNc1ccnc(NCCCN2CCCC2=O)n1,7,-6,2,0,·,·
CN(CCOc1ccccc1)Cc1nc(-c2ccccc2)no1,11,-5,9.5*,0,0,-8
O=C(NCc1ccc(Cl)nc1)/C(=C1\Nc2ccc([N+](=O)[O-])cc2N1)[N+](=O)[O-],10,-7,1,0,·,·
COc1cc(-c2nc3sc4c(c3c(=O)[nH]2)CCCC4)ccc1OCCOc1ccc(C)c(C)c1,4,0,5.7*,0,-1,-1
O=C(COc1ccccc1)N1C(=O)c2ccccc2S1(=O)=O,10,2,5.2*,0,1,2
O=C1OC(c2ccc(Cl)cc2)=N/C1=C\c1ccc(OCc2ccccc2)cc1,8,-11,1,0,·,·
Cc1c(=O)n(OCc2ccccc2F)c2ccccc2[n+]1[O-],-17,1,12*,0,0,-1
CCCCCCSc1nc2sc3c(c2c(=O)n1-c1ccc(OC)cc1)CC(C)(C)OC3,-6,3,9.7*,0,1,16
COc1cccc(CN2CCC3(CC2)CC3C(=O)NCc2cccc(C(F)(F)F)c2)c1O (stereo not drawn),-4,-3,5.0*,0,1,13
CC(=O)C1=C(C)NC(SCC(=O)c2ccccc2)=C(C#N)C1c1ccco1 (stereo not drawn),14,-19,-1,1,·,·
Cc1cc(C)nc(N2CCCC(CCC(=O)NCc3ccc(C)o3)C2)n1 (stereo not drawn),-1,0,0,0,·,·
Cc1nc2c(C(=O)NCc3ccccc3Cl)cnn2c(C)c1Cc1cccc(Cl)c1,-1,2,5.3*,0,-1,-3
CCNc1ncc(C)c(NCc2cccc(C(F)(F)F)c2)n1,-5,23,3,0,·,·
CCOC(=O)c1sc(NC(=O)c2c(F)cccc2F)nc1C,-6,-7,7.8*,0,0,16
CC(C)Cc1nnc(-c2cc3ccccc3n2CC(=O)N2CCc3ccccc32)o1,6,2,5.0*,0,-1,-12
COc1ccc(-c2nc(SCC(=O)Nc3ccc4ccccc4c3)n[nH]2)cc1,-7,5,0,0,·,·
Cc1ccc(CNC(=O)c2nnc(Cc3cccc(Cl)c3)o2)cc1,-2,3,7.4*,0,0,5
CCc1ccc(-n2nc3cc(C)c(N)cc3n2)cc1,8,-32,-1,1,·,·
COc1ccc(C)cc1S(=O)(=O)N1CCCC1,9,-1,1,0,·,·
SMILES,MITF primary,TEAD-YAP inh,GPR151 ag,FBW7 activator,GPR151 conf act,GPR119 counter
COc1ccc(CCNC(=O)c2csc(Nc3ccc(-n4ccnc4)cc3)n2)cc1,3,58*,6.0*,0,0,30*
CCOCCCNC(=O)/C(C#N)=C/c1ccc(Cl)c([N+](=O)[O-])c1,16,5,-3,1,·,·
COc1ccc(Br)cc1CN1CCCC(C(N)=O)C1 (stereo not drawn),-3,3,1,0,·,·
CCN(CCN(C)C)Cc1ccc(F)c(Br)c1,27,8,-1,0,·,·
COc1cccc2c1OCCCN(Cc1nc(Cc3ccccc3Cl)no1)C2,2,-2,5.7*,0,-1,-8
CCOC(=O)c1cnc2ccc(OCC)cc2c1Nc1cccc(O)c1,12,-9,1,0,·,·
